# Bioassay records as filed in PubChem.
# SRC3 TRFRET art: counter-screen for PPARgamma SRC-3 recruitment agonists: TR-FRET artefact. PPARgamma/SRC-3 format; stronger effect = higher value. TR-FRET ratio at 8 µM. actives 0.39% (n = 99,000)
# PPARg SRC-2 ag: PPARgamma-driven SRC-2 recruitment agonism; P37231; PPARgamma LBD-SRC-2 recruitment, biochemical; activation, % at 8 µM; actives 0.34% (n = 200,000); AID 1032; in the data active = activation above about 22%;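 also: 0% = vehicle and 100% = reference agonist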
# Target sequence (P37231 whole entry, looked up, the tested form may be a part): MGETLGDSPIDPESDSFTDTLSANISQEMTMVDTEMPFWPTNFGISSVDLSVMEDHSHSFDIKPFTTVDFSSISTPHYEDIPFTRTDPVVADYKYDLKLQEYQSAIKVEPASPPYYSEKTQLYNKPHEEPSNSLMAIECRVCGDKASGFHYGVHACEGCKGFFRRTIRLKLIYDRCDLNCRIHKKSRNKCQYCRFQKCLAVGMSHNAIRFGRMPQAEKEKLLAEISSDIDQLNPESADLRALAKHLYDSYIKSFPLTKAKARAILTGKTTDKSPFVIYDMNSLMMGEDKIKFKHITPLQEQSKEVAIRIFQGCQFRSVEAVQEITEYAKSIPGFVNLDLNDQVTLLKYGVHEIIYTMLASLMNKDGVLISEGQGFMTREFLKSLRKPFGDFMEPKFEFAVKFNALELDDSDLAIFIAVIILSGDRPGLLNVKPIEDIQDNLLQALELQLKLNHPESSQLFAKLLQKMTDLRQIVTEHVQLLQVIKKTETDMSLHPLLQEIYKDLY
# SRC1 TRFRET art: TR-FRET artefact, counter-screen to PPARgamma/SRC-1 agonist assay; actives 0.34% (n = 99,000); TR-FRET detection artefact counter-screen, emission ratio; stronger effect = higher value; AID 1051; TR-FRET ratio at 8 µM; in the data active = TR-FRET ratio above about 2300
# PPARg SRC3 recr: promotes SRC-3 coactivator recruitment by human PPARgamma; biochemical PPARgamma/SRC-3 coactivator recruitment assay; actives 0.26% (n = 200,000); AID 731; activation, % at 8 µM; in the data active = activation above about 23%;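 also: 0% = DMSO and 100% = reference agonist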
# PPARg SRC-1 ag: agonists of human PPARgamma SRC-1 coactivator recruitment | PPARgamma-SRC-1 coactivator recruitment biochemical assay | actives 0.41% (n = 200,000) | activation, % at 8 µM | P37231; in the data active = activation above about 19%;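 also: 0% = DMSO and 100% = reference agonist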
# SRC2 TRFRET art: counter-screen for PPARgamma SRC-2 recruitment agonists: TR-FRET artefact; stronger effect = higher value; TR-FRET ratio at 8 µM; actives 0.4% (n = 200,000)
# Starred values were filed as active, the others as inactive; x = no result given. This is a sample that favours compounds with a hit; in the whole collection about 0.9% have one here. Rule as the data show it, unless noted: active = TR-FRET ratio above about 2000; inactive = the rest.
SMILES,SRC3 TRFRET art,PPARg SRC-2 ag,SRC1 TRFRET art,PPARg SRC3 recr,PPARg SRC-1 ag,SRC2 TRFRET art
Cc1ccc(C(=O)c2cnc3cc4c(cc3c2S(=O)(=O)c2ccccc2)OCCO4)cc1,2485*,0,2238,-2,-7,1863
CC(C)CCn1c(O)c(N=NC(=O)Cn2ccc(C(F)(F)F)n2)c2ccccc21,1441,-15,1838,-1,2,1513
COc1ccccc1CNC(=O)CCCOc1cc(=O)n(C)c2ccccc12,x,8,x,9,2,1525
COC(=O)c1sc(N2C(=O)c3oc4ccccc4c(=O)c3C2c2cccs2)nc1C (configuration not stated),x,-2,x,-2,-6,1363
COc1ccc(-c2cc(=O)c3ccccc3s2)cc1,x,-4,x,0,0,1505
O=C(CSc1nc(C2CC2)nc2ccccc12)N1c2ccccc2Sc2ccc(C(F)(F)F)cc21,x,-1,x,3,-1,1994*
CCn1c2c(c3cc(OCC(C)C)ccc31)CCCC2=O,x,4,x,3,-4,1436
O=C(NC(=S)Nc1ccc(S(=O)(=O)Nc2nccs2)cc1)c1ccccc1,1629,5,1767,0,9,1692
COc1ccc(C2=NN(C(=O)CSc3ncccn3)C(c3ccc(OC)cc3)C2)cc1 (configuration not stated),1648,5,2104,-1,8,1601
Cc1ccc(CN2CCN(Cc3cccc(OCCO)c3)CC2CCO)o1 (configuration not stated),1698,22*,1857,3,5,1711
Cc1ccc(CSc2nc3ccsc3c(=O)n2Cc2ccccn2)cc1,1669,7,1891,5,1,1672
COc1ccccc1-c1n[nH]c(=S)n1N,1623,2,1712,4,11,1698
Cc1ccc(C)c(C(=O)CSc2nnc(C)s2)c1,1817,10,1844,0,11,1607
Nn1c(-c2ccco2)n[nH]c1=S,x,3,x,0,1,1580
Cc1ccc(N=c2ssnc2Cl)cc1,x,2,x,8,0,1546
CC(NC(=O)COC(=O)c1cn(-c2ccccc2)nc1-c1cccs1)c1ccccc1 (configuration not stated),x,7,x,0,15,2073*
Cc1oc(-c2cccc(Cl)c2)nc1CN1CCC(C(=O)N2CCN(c3ccccc3F)CC2)CC1,1480,1,2346*,6,12,1765
CCOc1ccc(S(=O)(=O)c2c(C(=O)c3ccc(C)cc3)cnc3cc4c(cc23)OCCO4)cc1,2812*,-3,2755*,10,8,2406*
CN(C)CCN1C(=O)C(O)=C(C(=O)c2cc3ccccc3o2)C1c1ccccn1 (configuration not stated),x,-6,x,15,5,1299
Cc1cccc(NC(=O)CN2CCC(NC(=O)C3CCCCC3)CC2)c1C,1466,2,1734,-5,3,1859
Cc1cc2cc(CN3C(=O)c4ccccc4C3=O)ccc2n1C,2708*,6,2104,0,2,1840
CC(C)Cc1nc2sc3c(NCc4ccco4)ncnc3c2c2c1COC(C)(C)C2,x,106*,x,2,4,4130*
O=C1CCCN1CCC1CCN(C(=S)Nc2ccc(F)cc2)CC1,x,22*,x,15,-1,1700
Brc1ccc(C=Nc2ccc(Nc3ccccc3)cc2)s1,1732,29*,1838,2,9,1648
O=C(Cc1ccc(Cl)cc1)Nc1ccc2oc(-c3ccncc3)nc2c1,x,9,x,1,6,1678
SMILES,SRC3 TRFRET art,PPARg SRC-2 ag,SRC1 TRFRET art,PPARg SRC3 recr,PPARg SRC-1 ag,SRC2 TRFRET art
CCCCc1c(C)nc2ccc(Br)cc2c1SCCC#N,2091*,14,2268,13,7,2017*
O=C(NC(=S)Nc1ccc(S(=O)(=O)Nc2nccs2)cc1)c1cccc(F)c1,1549,1,1636,-2,0,1509
Cc1cc(-c2n[nH]c(=S)n2-c2ccccc2)nn1C,1839,12,2186,6,14,1825
CCOC(=O)/C(C#N)=C/c1cc2ccccc2nc1N1CCCCC1,2129*,12,2172,16,17,2031*
c1ccc(-c2nc3ccccc3s2)nc1,x,0,x,1,0,1587
COc1cc2[nH]c(=S)nc(NCCc3ccc(C)cc3)c2cc1OC,2231*,24*,2432*,16,21*,1959
COc1cccc(-c2csc(N3CCN(C(=S)Nc4ccccc4OC)CC3)n2)c1,x,5,x,2,4,2307*
CC(=O)N1N=C(c2ccc(C)o2)CC1c1ccc(Br)cc1 (configuration not stated),x,5,x,8,3,1541
COc1ccccc1CN(C)C(=O)c1ccc2c(c1)NC(=O)CS2,x,8,x,48*,-4,1488
S=c1[nH]c2ccc(Cl)cc2[nH]1,x,24*,x,5,5,1677
CNC(=O)CNC(=O)Nc1ccc(Cl)c(Cl)c1,1565,1,1758,-4,3,1696
CCc1ccc2nc3c(c(C(=O)O)c2c1)CCC3,x,9,x,9,1,1632
COC(=O)c1sc(NC(=S)NC(=O)c2ccccc2F)nc1C,1927,12,2321*,14,13,2016*
COc1ccc(C2=NN(C(=O)CSc3nc4ccccc4s3)C(c3ccc(OC)cc3)C2)cc1 (configuration not stated),1447,-6,1938,-2,7,1438
S=C(Nc1ccc2nsnc2c1)NC1CCCCC1,1898,6,2457*,9,11,1719
CC1(C)CC2CC(C)(CN2C(=O)COC(=O)CNC(=O)c2ccc(Cl)c(Cl)c2)C1 (configuration not stated),1531,-3,1955,5,-2,1584
Cc1cc(N/N=C/c2ccc([N+](=O)[O-])o2)nc2ccccc12,2083*,10,1831,9,11,1789
CCN(CC)S(=O)(=O)c1ccc(NC(=O)COC(=O)CCc2cc(OC)c(OC)c(OC)c2)cc1,1621,7,1874,0,5,1490
CC(C)CCN1CCN(Cc2ccc(Oc3ncccn3)cc2)CC1CCO (configuration not stated),1525,3,1614,-3,-1,1741
CCN1/C(=C\C(=S)Nc2ccccc2)Sc2ccccc21,3725*,-10,3876*,6,1,2548*
Cn1cc([N+](=O)[O-])c(C(=O)Nc2ccn(Cc3c(F)c(F)cc(F)c3F)n2)n1,x,0,x,-2,-4,1578
O=C(CSc1nnc(-c2ccc(F)cc2)c2ccccc12)Nc1ccccc1,2080*,6,2120,8,11,1768
COc1cc(-c2nc3ccccn3c2/N=C/c2cc(OC)c(OC)c(OC)c2)ccc1O,x,26*,x,19,23*,1665
